PubChem BioAssay
Activity calls are given as the source filed them.

Tests used:
Albumin (Bos taurus) = Albumin (Bos taurus) (UniProt P02769); assay: compounds binding labelled BSA control protein – biochemical, small-molecule microarray, Alexa647 label, 635/667 nm fluorescence, artefact control for SMM control protein annotation, profiling panel (AID 1118); settings: BSA-A647 binding, fluorescence 635 nm, higher = more signal;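 further: score merges 667 nm emission intensity and signal-to-noise per printed compound spot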
[1] = probe aXIP binding to arrayed compounds – biochemical, NeuroSMM set, 635/667 nm fluorescence, primary screen (AID 1119); settings: small-molecule microarray, higher = more signal, called active from +8 up or from −8 down;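 further: probe is the protein aXip251-270 applied at 1 µg/mL to compound-printed slides; binding of probe to printed compounds measured as 667 nm fluorescence plus signal to noise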
[2] = probe aNOTCH3 binding on compound microarray – biochemical, small-molecule microarray, 635/667 nm fluorescence, primary screen (AID 1120); settings: higher = more signal;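 further: probe is a biotin-tagged antibody raised against NOTCH3 rather than NOTCH3 protein; score merges spot fluorescence near 667 nm with spot signal to noise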
[3] = probe aNOTCH2 binding on compound microarray – biochemical, small-molecule microarray, 635/667 nm fluorescence, primary screen (AID 1121); settings: higher = more signal;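 further: score merges feature fluorescence read at 667 nm with its signal to noise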
[4] = target: Carbonic anhydrase 2 (Homo sapiens) (UniProt P00918); assay: compounds binding carbonic anhydrase 2 – biochemical, small-molecule microarray, Alexa647-labelled CAII, profiling panel (AID 1122); settings: CAII-A647 binding fluorescence, higher = more signal
[5] = COS7 lysate on small-molecule microarray, probe aHis, 635 nm (AID 1123); settings: COS7 cell lysate, fluorescence, higher = more signal;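 further: z-score combines 667nm fluorescence intensity with signal-to-noise per printed compound spot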
[6] = probe aLAP1 signal on lysate-treated microarray – cell lysate, small-molecule microarray, COS7 lysate, primary screen (AID 1124); settings: probe aLAP1, fluorescence, higher = more signal;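 further: lysate comes from COS7 cells expressing LAP1 and is applied at 0.3 µg/mL; score merges spot fluorescence near 667 nm with signal-to-noise over triplicate slides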
Sam68 (KHDRBS1) = assay: compounds binding KHDRBS1 protein – biochemical, small-molecule microarray, 635 nm fluorescence, primary screen (AID 1125); settings: higher = more signal;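 further: score merges 667 nm channel intensity with signal to noise over triplicate slides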
[7] = system: Chordin-like protein 2 (CHRDL2); assay: compounds binding chordin-like 2 – biochemical, small-molecule microarray, 635 nm fluorescence, primary screen (AID 1126); settings: fluorescence 635 nm, higher = more signal;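 further: printed compound slides probed with Chrdl2 protein at 4 µg/mL for 1 h at 4 C; score merges 667 nm emission intensity with signal to noise over three replicate slides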
[8] = target: Concanavalin-A (Canavalia ensiformis) (UniProt P02866); assay: compounds binding concanavalin A lectin – biochemical, small-molecule microarray, Alexa647 label, 635 nm, artefact control for SMM control protein annotation, primary screen (AID 1127); settings: ConA-A647 binding fluorescence, higher = more signal;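 further: z combines 667 nm emission intensity with signal-to-noise across three replicate slides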
[9] = compounds binding Alexa647 anti-His antibody – biochemical, small-molecule microarray, 635 nm fluorescence, artefact control for SMM control protein annotation, primary screen (AID 1128); settings: higher = more signal;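 further: score merges feature fluorescence with signal-to-noise for each printed compound spot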
[10] = system: Human papillomavirus type 1a E7 protein (residues 1-88); assay: HPV1a E7 small-molecule binders, primary screen, biochemical, small-molecule microarray, residues 1-88, 635 nm (AID 1129); settings: small-molecule microarray binding, fluorescence 635 nm; higher = more signal
[11] = target: Focal adhesion kinase 1 (Homo sapiens) (UniProt Q05397); assay: PTK2 protein binding on printed compound slides – biochemical, small-molecule microarray, 635/667 nm fluorescence, BSA, DTT, primary screen (AID 1130); settings: 635 nm fluorescence, higher = more signal;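 further: composite of spot emission at 667 nm and signal to noise over triplicate slides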
[12] = system: Fibrinogen (Alexa647-labelled); assay: Alexa647-fibrinogen binding to printed small molecules – biochemical, small-molecule microarray, 635/667 nm fluorescence, artefact control for SMM control-protein annotation, profiling panel (AID 1131); settings: fibrinogen-A647 binding fluorescence, higher = more signal;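 further: z-score merges 667 nm fluorescence with per-spot signal-to-noise over triplicate slides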
[13] = target: Follistatin (Homo sapiens) (UniProt P19883); assay: FST protein binding to printed compounds – biochemical, small-molecule microarray, 635/667 nm fluorescence, primary screen (AID 1132); settings: 635 nm fluorescence, higher = more signal
[14] = target: Fibroblast growth factor 2 (Homo sapiens) (UniProt P09038); assay: basic fibroblast growth factor binding to printed compounds – biochemical, small-molecule microarray, 635/667 nm fluorescence, primary screen (AID 1133); settings: FGF2, fluorescence 635/667, higher = more signal
[15] = JC-1 mitochondrial potential readout, lung cancer cells – cell-based, A549, JC-1 fluorescence, basal, 24 h, 100 nL, profiling panel (AID 1138); settings: higher = more signal;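 further: A549 lung adenocarcinoma cells under basal conditions with no added stimulus; test concentration not given here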
Lefty1 = Lefty1 protein binding to printed compounds – biochemical, small-molecule microarray, 635/667 nm fluorescence, primary screen (AID 1139); settings: fluorescence 635/667, higher = more signal
[16] = system: wheat germ agglutinin (Triticum aestivum), Alexa647-labelled; assay: Alexa647-WGA lectin binding to printed small molecules – biochemical, small-molecule microarray, 635/667 nm fluorescence, artefact control for SMM control-protein annotation, profiling panel (AID 1140); settings: WGA-A647 binding, 635 nm fluorescence, higher = more signal;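 further: score merges 667 nm feature emission with signal to noise over triplicate slides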
[17] = target: Luciferin 4-monooxygenase (Photinus pyralis) (UniProt P08659); assay: inhibition of purified Photinus pyralis luciferase – biochemical, luminescence, purified enzyme, 2006 set, primary screen (AID 1141); settings: purified firefly luciferase, SteadyGlo luminescence, 30 min; higher = more signal, called active from +8 up or from −8 down;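 further: cell-free assay with purified firefly luciferase at 100 ng per well in PBS; test concentration not given here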
Sequence of Luciferin 4-monooxygenase (Photinus pyralis) (P08659 whole entry, looked up): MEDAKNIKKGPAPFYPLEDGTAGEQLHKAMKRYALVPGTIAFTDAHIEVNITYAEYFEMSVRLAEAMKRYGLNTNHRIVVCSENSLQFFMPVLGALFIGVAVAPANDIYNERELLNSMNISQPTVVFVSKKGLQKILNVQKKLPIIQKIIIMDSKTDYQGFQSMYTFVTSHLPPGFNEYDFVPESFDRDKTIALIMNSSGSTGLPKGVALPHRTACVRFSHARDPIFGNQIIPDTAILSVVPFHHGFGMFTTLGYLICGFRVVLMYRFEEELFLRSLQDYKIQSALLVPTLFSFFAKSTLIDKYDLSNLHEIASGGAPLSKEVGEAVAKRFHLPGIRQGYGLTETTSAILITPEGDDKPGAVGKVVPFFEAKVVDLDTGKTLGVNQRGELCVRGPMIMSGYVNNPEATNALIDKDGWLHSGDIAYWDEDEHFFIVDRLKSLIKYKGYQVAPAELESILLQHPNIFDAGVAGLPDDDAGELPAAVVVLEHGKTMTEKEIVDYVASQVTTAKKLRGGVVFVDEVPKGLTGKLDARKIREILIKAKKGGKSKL

Sequence of Focal adhesion kinase 1 (Homo sapiens) (Q05397 whole entry, looked up): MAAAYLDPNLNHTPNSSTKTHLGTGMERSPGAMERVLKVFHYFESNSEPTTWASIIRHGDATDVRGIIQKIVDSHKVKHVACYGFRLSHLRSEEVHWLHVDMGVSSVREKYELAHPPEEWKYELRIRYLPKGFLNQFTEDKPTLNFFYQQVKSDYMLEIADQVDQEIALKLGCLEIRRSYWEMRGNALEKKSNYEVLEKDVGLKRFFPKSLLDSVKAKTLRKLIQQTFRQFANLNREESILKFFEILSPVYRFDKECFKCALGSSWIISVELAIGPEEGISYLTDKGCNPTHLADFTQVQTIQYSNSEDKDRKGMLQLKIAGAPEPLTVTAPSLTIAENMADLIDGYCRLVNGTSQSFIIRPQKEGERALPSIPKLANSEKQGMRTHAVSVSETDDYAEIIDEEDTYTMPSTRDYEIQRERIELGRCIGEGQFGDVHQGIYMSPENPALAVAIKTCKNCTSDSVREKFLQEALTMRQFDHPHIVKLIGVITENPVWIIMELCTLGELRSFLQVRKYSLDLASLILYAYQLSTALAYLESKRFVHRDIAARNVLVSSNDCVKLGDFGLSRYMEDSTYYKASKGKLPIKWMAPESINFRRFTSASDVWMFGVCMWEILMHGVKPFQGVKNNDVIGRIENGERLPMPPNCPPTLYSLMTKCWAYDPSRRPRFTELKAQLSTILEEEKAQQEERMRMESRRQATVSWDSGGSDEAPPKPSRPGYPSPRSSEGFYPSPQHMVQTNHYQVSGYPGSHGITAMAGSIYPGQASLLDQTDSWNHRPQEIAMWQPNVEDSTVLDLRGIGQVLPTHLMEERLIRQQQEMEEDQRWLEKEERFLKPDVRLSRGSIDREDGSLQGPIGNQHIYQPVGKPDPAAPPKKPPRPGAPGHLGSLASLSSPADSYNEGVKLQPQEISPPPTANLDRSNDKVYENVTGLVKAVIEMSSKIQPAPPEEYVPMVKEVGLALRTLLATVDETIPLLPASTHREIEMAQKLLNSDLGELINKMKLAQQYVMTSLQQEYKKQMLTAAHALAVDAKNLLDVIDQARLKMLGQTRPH
Sequence of Follistatin (Homo sapiens) (P19883 whole entry, looked up): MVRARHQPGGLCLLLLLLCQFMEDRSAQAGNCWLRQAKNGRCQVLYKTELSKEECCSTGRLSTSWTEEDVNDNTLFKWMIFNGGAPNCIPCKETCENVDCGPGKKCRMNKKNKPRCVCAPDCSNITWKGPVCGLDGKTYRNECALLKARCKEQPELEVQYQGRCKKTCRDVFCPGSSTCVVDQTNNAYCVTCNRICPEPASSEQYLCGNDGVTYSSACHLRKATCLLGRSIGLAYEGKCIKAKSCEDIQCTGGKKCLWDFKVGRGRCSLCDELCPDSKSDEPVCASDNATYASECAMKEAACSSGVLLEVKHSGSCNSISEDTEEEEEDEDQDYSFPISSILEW
Sequence of Fibroblast growth factor 2 (Homo sapiens) (P09038 whole entry, looked up): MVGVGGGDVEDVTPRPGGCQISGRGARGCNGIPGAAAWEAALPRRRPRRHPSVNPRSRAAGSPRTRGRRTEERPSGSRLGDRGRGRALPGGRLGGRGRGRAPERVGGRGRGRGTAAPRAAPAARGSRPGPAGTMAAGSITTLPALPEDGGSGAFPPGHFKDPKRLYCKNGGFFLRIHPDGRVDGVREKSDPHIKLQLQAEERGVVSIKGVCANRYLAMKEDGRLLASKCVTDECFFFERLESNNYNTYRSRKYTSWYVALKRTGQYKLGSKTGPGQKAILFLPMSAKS
Sequence of Concanavalin-A (Canavalia ensiformis) (P02866 whole entry, looked up): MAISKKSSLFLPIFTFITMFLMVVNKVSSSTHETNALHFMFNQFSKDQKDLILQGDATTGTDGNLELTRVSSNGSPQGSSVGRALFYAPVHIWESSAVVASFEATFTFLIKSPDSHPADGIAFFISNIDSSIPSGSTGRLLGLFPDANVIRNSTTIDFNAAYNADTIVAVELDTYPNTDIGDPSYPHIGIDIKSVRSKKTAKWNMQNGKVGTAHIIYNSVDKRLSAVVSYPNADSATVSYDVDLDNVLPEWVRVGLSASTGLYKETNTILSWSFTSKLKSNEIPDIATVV
Sequence of Albumin (Bos taurus) (P02769 whole entry, looked up): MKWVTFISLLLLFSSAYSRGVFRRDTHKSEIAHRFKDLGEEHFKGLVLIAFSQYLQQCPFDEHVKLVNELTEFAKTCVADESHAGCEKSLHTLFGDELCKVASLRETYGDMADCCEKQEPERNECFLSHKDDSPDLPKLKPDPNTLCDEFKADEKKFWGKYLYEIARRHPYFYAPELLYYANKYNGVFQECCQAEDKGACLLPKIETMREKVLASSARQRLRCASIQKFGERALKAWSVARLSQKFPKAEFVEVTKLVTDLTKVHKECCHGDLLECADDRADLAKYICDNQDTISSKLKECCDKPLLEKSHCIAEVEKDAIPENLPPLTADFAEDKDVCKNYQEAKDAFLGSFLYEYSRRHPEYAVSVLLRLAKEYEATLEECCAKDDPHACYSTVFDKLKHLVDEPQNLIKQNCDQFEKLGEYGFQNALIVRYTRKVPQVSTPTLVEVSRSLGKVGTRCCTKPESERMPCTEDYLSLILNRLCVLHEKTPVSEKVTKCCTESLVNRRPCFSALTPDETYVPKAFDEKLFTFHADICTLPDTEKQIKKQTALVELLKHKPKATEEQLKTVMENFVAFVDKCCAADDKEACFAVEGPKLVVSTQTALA

Compound | composite z-score (Albumin (Bos taurus)) | composite Z-score [1] | composite z-score [2] | composite z-score [3] | composite z-score [4] | composite z-score [5] | composite z-score [6] | composite z-score (Sam68 (KHDRBS1)) | composite z-score [7] | composite z-score [8] | composite z-score [9] | composite z-score [10] | composite z-score [11] | composite z-score [12] | composite z-score [13] | composite z-score [14] | z-score [15] | composite z-score (Lefty1) | composite z-score [16] | z-score [17]
CC1CC/C=C\[C@H]2OC34C=CCN(C(C)(C)C)C(=O)[C@H]3N(CCCO)C(=O)[C@@H]4C2C(=O)O1 (stereo not given in full) | -1.53 | 0.398 (inactive) | -0.155 | -0.164 | 0.916 | 0.386 | 0.71 | -0.307 | -0.286 | -0.532 | 0.441 | -0.137 | -0.441 | -0.735 | -0.404 | -0.685 | 0.0255 | -0.842 | -0.723 | 0.477 (inactive)
CC(C)(C)N1CC=CC23O[C@@H]4/C=C\CCCOC(=O)C4[C@H]2C(=O)N(CCCO)[C@@H]3C1=O (stereo not given in full) | 0.706 | -0.191 (inactive) | 0.134 | -0.0846 | 0.866 | 0.644 | 0.818 | -0.446 | -1.44 | -1.02 | 0.343 | -0.849 | -0.572 | -2.06 | -0.768 | -0.811 | -0.534 | -0.538 | -1.38 | 0.552 (inactive)
CN(C)CCCC[C@@H]1NC(=O)[C@H]2C[C@@H](C(=O)O)[C@@H](c3ccc(O)cc3)N2C1=O | 0.705 | 3.89 (inactive) | 1.65 | 0.68 | 0.946 | 4.01 | 1.31 | 1.33 | 1.48 | 1.24 | 3.85 | 1.31 | 1.99 | 1.04 | 1.52 | 1.83 | -0.447 | 1.63 | 1.65 | -0.367 (inactive)
[N-]=[N+]=Nc1ccccc1C[C@]1(C(=O)N2CCOCC2)N=C(c2ccc(OCCCO)cc2)O[C@H]1c1ccccc1N=[N+]=[N-] | 0.832 | 0.317 (inactive) | 0.472 | -0.14 | 0.648 | 3.09 | 0.654 | 1.28 | 0.86 | 1.15 | 2.37 | 1.19 | 1.08 | 0.96 | 1.41 | 1.79 | 0.268 | 1.41 | 0.97 | -4.36 (inactive)
CN1C(=O)C2C(C3CC3)C=C3CN(Cc4cccc(Cl)c4)[C@@H]([C@@H](O)Cc4ccccc4)C3C2C1=O (stereo not given in full) | 0.363 | 0.996 (inactive) | 0.147 | -0.104 | 0.225 | 1.17 | -0.0531 | 1.3 | 0.231 | 1.06 | 0.162 | 1.18 | 1.09 | 0.862 | 0.662 | 0.845 | 1.35 | 1.45 | 0.344 | -0.785 (inactive)
